Assay outcomes (PubChem)
VDR inhibitor: inhibitors of human vitamin D receptor; VDR-SRC2-3 peptide fluorescence polarization, 2 h; Potency, µM, inactives show max response, negative = inhibition, most hits filed as inhibitors; 400,000 tested, 0.93% active; also: potency is read from the fitted curve at half-maximal effect
Target sequence (P11473 whole entry, looked up): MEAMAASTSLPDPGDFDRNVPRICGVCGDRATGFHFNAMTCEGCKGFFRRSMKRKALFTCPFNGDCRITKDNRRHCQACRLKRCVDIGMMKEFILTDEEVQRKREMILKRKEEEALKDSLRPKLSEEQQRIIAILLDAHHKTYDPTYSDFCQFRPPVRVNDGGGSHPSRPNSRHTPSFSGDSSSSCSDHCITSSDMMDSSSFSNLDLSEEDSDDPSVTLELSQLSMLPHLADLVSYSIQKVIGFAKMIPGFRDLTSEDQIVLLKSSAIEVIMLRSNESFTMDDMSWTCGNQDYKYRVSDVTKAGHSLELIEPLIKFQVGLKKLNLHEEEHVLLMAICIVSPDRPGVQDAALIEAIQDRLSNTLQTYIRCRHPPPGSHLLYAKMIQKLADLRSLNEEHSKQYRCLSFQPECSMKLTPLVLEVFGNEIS
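Compounds are added to VDR with labelled SRC2-3 coactivator peptide and held 2 h at room temperature. Inhibition of the VDR–peptide interaction is then read as a change in fluorescence polarization.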
USP1 inh: blocks the human USP1/UAF1 deubiquitinase complex. recombinant USP1/UAF1, Ub-Rhodamine cleavage fluorescence. O94782. Potency, µM (titrated, usually from 57.1 µM), for inactives: at the highest dose activity change, negative = inhibition, most hits filed as inhibitors. 390,000 tested, 0.23% active; also: potency is read from the fitted curve at half-maximal effect; nearly all actives have a fitted effect of over 60% in size
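Step one: compound is pinned into 1nM USP1/UAF1 in HEPES pH 7.8 buffer with TCEP. Step two: 15 min room-temperature incubation. Step three: Ub-Rho (150nM final) starts cleavage, tracked by fluorescence over six one-minute reads.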
GALK inh: blocks human galactokinase activity | Potency, µM (series often up to 57.5 µM), for inactives: top-dose activity change, negative = inhibition, actives largely listed as inhibitors | Purified GALK, Kinase-Glo residual ATP luminescence | 270,000 tested, 0.007% active; also: potency is read from the fitted curve at half-maximal effect
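ATP-depletion format; final 35 uM ATP, 100 uM D-galactose, 5 nM enzyme; pH 8.0 HEPES/Mg2+ buffer; 60 min RT; luminescence read 10 min after detection reagent.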
USP2a block: inhibitors of human ubiquitin-specific protease USP2a; USP2 core, Ub-CHOP2 coupled fluorogenic reporter, 485/531; AID 463254; Potency, µM (series often up to 38.3 µM), without a hit: at the top dose activity change, negative = inhibition, actives largely listed as inhibitors; 330,000 tested, 0.01% active; O75604;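 also: potency is read from the fitted curve at half-maximal effect; plate controls were DMSO wells for no effect and full inhibition by NEM control for full effect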
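USP2 core (10nM final) preincubated 30min RT with compound in 20mM Tris-HCl pH 8.0, 2mM CaCl2, 2mM beta-mercaptoethanol, 0.05% CHAPS; 25nM Ub-CHOP2 plus 25nM reporter substrate added, fluorescence (Ex485/Em531) read after 60min.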
FBPA coupling cs: counter-screen for Giardia aldolase inhibitors: coupling enzyme system. coupling enzyme system counterscreen, AmpLite Red fluorescence. activity change, negative = inhibition, % at 58.2 µM, hits read low. 290,000 tested, 0.67% active; in the data active = activity change below about -30%
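First, compound is pin-transferred into glyceraldehyde-3-phosphate coupling-enzyme reagent at 57.5 uM final and held 10 min at RT. Next, substrate, coupling system and AmpLite Red are added. After 20 min RT, fluorescence (525/598 nm) is read.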
PLK1 PBD block: blocks phosphopeptide binding to human PLK1 polo-box domain | P53350 | Plk1 PBD binding of FITC phosphopeptide, fluorescence polarization | Potency, µM, for the others: max response, negative = inhibition, most hits filed as inhibitors | 360,000 tested, 2.8% active | AID 720504; also: potency is read from the fitted curve at half-maximal effect; series mostly up to about 57 µM; nearly all actives have a fitted effect of over 65% in size
* hit, by the source's call; ? = inconclusive; . = not tested or not shown; ! = a repeat was not active. Hits are enriched below; roughly 3.2% of the tested compounds scored in any of these assays. Unless noted, calls follow the shape of the dose curve; as a rule, active = well fitted curve in the direction sought with a large enough effect; inconclusive = small, poorly fitted or top-dose-only effect, or another doubt; inactive = no such curve, though single readings can be large; an effect the other way counts as inactive or inconclusive. Unless noted, % is scaled to controls: 0 for no effect and ±100 for the full control effect.

SMILES	VDR inhibitor	USP1 inh	GALK inh	USP2a block	FBPA coupling cs	PLK1 PBD block
C=CCNc1nc2c3ccccc3n(C(C)=O)c2s1	-29.0%	?	6.2%	1.6%	-23.0	26.7µM*
O=C(c1ccncc1)N1CCC2(CCCN(c3cccc(-c4ccccc4)c3)C2)CC1	44.7µM*	.	.	.	-1.1	.
C=CCNc1nc(-c2ccc(O)c(C(N)=O)c2)cs1	?	-19.8%	-1.5%	1.6%	-1.3	2.99µM*
CCOC(=O)c1c(/N=C/N(C)C)sc(C)c1C	-8.9%	-20.3%	-0.6%	3.1%	-0.5	-10.9%
COc1ccc(Cc2nnc(NS(=O)(=O)c3ccc([N+](=O)[O-])cc3)s2)cc1	-3.1%	?	3.4%	1.7%	9.5	29.9µM*
CN(C(=O)CCN1C(=O)/C(=C/c2ccc(F)cc2)SC1=S)C1CCS(=O)(=O)C1 (stereo unspecified)	.	-4.6%	.	.	.	-6.4%
O=C(CCN1C(=O)/C(=C/c2ccccc2)SC1=S)NCCc1ccc(O)cc1	?	-16.4%	-5.8%	0.2%	.	-9.9%
COc1ccccc1NS(=O)(=O)c1cc(NC(=O)c2sccc2C)ccc1N1CCOCC1	-11.7%	0.1%	-1.6%	-1.7%	0.6	-15.3%
O=C(NCc1cccc(F)c1)c1cccc2c1C(=O)c1ccc(N3CCC(Cc4ccccc4)CC3)cc1S2(=O)=O	-11.2%	7.94µM*	.	?	.	?
CCC(C)C(NC(=O)c1ccccc1NC(=O)c1ccco1)C(=O)O (stereo unspecified)	-8.7%	-6.9%	-1.6%	2.5%	1.1	-4.9%
COc1ccccc1Nc1n[nH]c(=S)s1	?	-16.6%	10.8%	0.8%	-0.4	21.2µM*
O=C(CCn1cnc2ccccc21)N/N=C/c1ccc(O)cc1	1.2%	-13.2%	3.8%	0.3%	2.0	-5.3%
CC1(C)Cc2c(c(N3CCOCC3)nc3sc(C(N)=O)c(N)c23)CO1	-3.5%	1.4%	-1.6%	-5.7%	-30.4*	-5.8%
CC(C)C[C@@H](CN1CCC[C@@H]1CN1C(=S)NC[C@@H]1Cc1ccccc1)N1C[C@H](Cc2ccc(O)cc2)N(CC2CCCCC2)C1=S	.	.	.	.	.	0.6%
CC(=O)CC1(O)C(=O)N(Cc2ccccc2)c2ccccc21 (stereo unspecified)	-23.5%	-24.6%	-2.5%	1.5%	.	26.7µM*
COC(=O)c1cc(C(=O)CC(C)C)c[nH]1	-10.4%	-14.7%	1.2%	13.0%	0.2	-8.5%
Cc1nc2sc(C(c3ccccc3)N3CCC(O)CC3)c(O)n2n1 (stereo unspecified)	23.7%	7.8%	0.5%	0.1%	-0.3	-8.9%
Cc1ccc(-c2nn(-c3ccccc3)cc2C(=O)N2CCOCC2)cc1C	0.8%	-14.5%	-1.2%	1.5%	-2.5	-5.9%
Cc1cc2cc(C(c3nnnn3C(C)(C)C)N(Cc3ccco3)CC3CCCO3)c(=O)[nH]c2cc1C (stereo unspecified)	7.1%	-10.7%	-0.7%	-0.2%	.	-7.9%
COc1ccc2c(c1)CCc1cnoc1-2	-13.9%	-8.8%	.	.	.	-3.2%
COc1ccc(-c2ccc(CN3C(C)C(=O)N(Cc4cn(CCC5OCCO5)nn4)CCS3(=O)=O)cc2)cn1 (stereo unspecified)	.	-19.6%	.	.	.	-1.3%
CC(=O)c1cccc(N=Nc2c(-c3ccccc3)[nH]n(-c3ccccc3)c2=O)c1	-7.1%	?	4.4%	1.8%	-2.6	23.8µM*
CC1(C(=O)CSc2nc3ccccc3s2)CCC(=O)O1 (stereo unspecified)	?	?	-3.7%	-1.0%	2.6	21.2µM*
COc1ccc(-c2sc3ccc(OC)cc3c2-c2ccc(O)cc2)cc1	-9.7%	-14.3%	.	-22.8%	.	-15.5%
COc1ccc(Cl)c2sc(N(Cc3cccnc3)C(C)=O)nc12	-2.3%	-22.5%	2.0%	-1.4%	.	0.6%
Cc1cc(-c2nsc(=O)o2)c(S(C)(=O)=O)s1	?	?	1.0%	-1.3%	2.9	3.77µM*
Cc1ccc(N2C(=O)CC(Cn3nc(C)cc3C)C2=O)cc1 (stereo unspecified)	9.1%	-19.7%	-0.4%	-0.1%	-0.2	3.3%
O=C(Nc1cccs1)N1CCN(c2ncccn2)CC1	-0.9%	-7.4%	-0.3%	0.7%	2.7	?
